Test results reported in the supplement of paper PMC4466140.

Assays:
Experiment in all cases: SPOT peptide array binding signal intensity (averaged, normalized) (arbitrary units (background-subtracted, floor 0; scale differs between SH3 domains)); higher = stronger binding of the SH3 domain to the peptide
AgAbp1 = target: AgAbp1
Method in brief: (§1)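 Binding signal is given in arbitrary units that differ between domains and is the normalized, background-subtracted spot intensity averaged across replicates. Each GST-SH3 fusion from one of four yeast species was made in E. coli BL21(DE3), purified on glutathione Sepharose and incubated at 10 μg/ml overnight at 4°C on cellulose-bound synthetic 15-mer peptides in which cysteines were replaced by serines. Detection used anti-GST antibody, an HRP anti-mouse secondary and luminol, followed by imaging and Genespotter quantification.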

AgBbc1 = target: AgBbc1
Method in brief: as §1

AgBem1-D1 = target: AgBem1-D1
Method in brief: as §1

AgBzz1-D1 = target: AgBzz1-D1
Method in brief: as §1

AgBzz1-D2 = target: AgBzz1-D2
Method in brief: as §1

AgCyk3 = target: AgCyk3
Method in brief: as §1

AgFus1 = target: AgFus1
Method in brief: as §1

AgHof1 = target: AgHof1
Method in brief: as §1

AgHse1 = target: AgHse1
Method in brief: as §1

AgLsb1 = target: AgLsb1
Method in brief: as §1

AgLsb4 = target: AgLsb4
Method in brief: as §1

AgMyo5 = target: AgMyo5
Method in brief: as §1

AgNbp2 = target: AgNbp2
Method in brief: as §1

AgRvs167 = target: AgRvs167
Method in brief: as §1

AgSho1 = target: AgSho1
Method in brief: as §1

AgSla1-D1-D2 = target: AgSla1-D1-D2
Method in brief: as §1

AgSla1-D3 = target: AgSla1-D3
Method in brief: as §1

CaAbp1-D1 = target: CaAbp1-D1
Method in brief: as §1

CaAbp1-D2 = target: CaAbp1-D2
Method in brief: as §1

CaBbc1 = target: CaBbc1
Method in brief: as §1

CaBem1-D1 = target: CaBem1-D1
Method in brief: as §1

CaBzz1-D1 = target: CaBzz1-D1
Method in brief: as §1

CaBzz1-D2 = target: CaBzz1-D2
Method in brief: as §1

CaCyk3 = target: CaCyk3
Method in brief: as §1

CaFus1 = target: CaFus1
Method in brief: as §1

CaHof1 = target: CaHof1
Method in brief: as §1

CaHse1 = target: CaHse1
Method in brief: as §1

CaLsb1 = target: CaLsb1
Method in brief: as §1

CaLsb4 = target: CaLsb4
Method in brief: as §1

CaMyo5 = target: CaMyo5
Method in brief: as §1

CaNbp2 = target: CaNbp2
Method in brief: as §1

CaRvs167 = target: CaRvs167
Method in brief: as §1

CaRvs167-3 = target: CaRvs167-3
Method in brief: as §1

CaSho1 = target: CaSho1
Method in brief: as §1

CaSla1-D1-D2 = target: CaSla1-D1-D2
Method in brief: as §1

CaSla1-D3 = target: CaSla1-D3
Method in brief: as §1

ScAbp1 = target: ScAbp1
Method in brief: as §1

ScBbc1 = target: ScBbc1
Method in brief: as §1

ScBem1-D1 = target: ScBem1-D1
Method in brief: as §1

ScBzz1-D1 = target: ScBzz1-D1
Method in brief: as §1

ScBzz1-D2 = target: ScBzz1-D2
Method in brief: as §1

ScCyk3 = target: ScCyk3
Method in brief: as §1

ScFus1 = target: ScFus1
Method in brief: as §1

ScHof1 = target: ScHof1
Method in brief: as §1

ScHse1 = target: ScHse1
Method in brief: as §1

ScLsb1 = target: ScLsb1
Method in brief: as §1

ScLsb2 = target: ScLsb2
Method in brief: as §1

ScLsb3 = target: ScLsb3
Method in brief: as §1

ScLsb4 = target: ScLsb4
Method in brief: as §1

ScMyo3 = target: ScMyo3
Method in brief: as §1

ScMyo5 = target: ScMyo5
Method in brief: as §1

ScNbp2 = target: ScNbp2
Method in brief: as §1

ScPex13 = target: ScPex13
Method in brief: as §1

ScRvs167 = target: ScRvs167
Method in brief: as §1

ScSho1 = target: ScSho1
Method in brief: as §1

ScSla1-D1-D2 = target: ScSla1-D1-D2
Method in brief: as §1

ScSla1-D3 = target: ScSla1-D3
Method in brief: as §1

SpAbp1-D1 = target: SpAbp1-D1
Method in brief: as §1

SpBbc1 = target: SpBbc1
Method in brief: as §1

SpBzz1-D1 = target: SpBzz1-D1
Method in brief: as §1

SpBzz1-D2 = target: SpBzz1-D2
Method in brief: as §1

SpCyk3 = target: SpCyk3
Method in brief: as §1

SpHof1 = target: SpHof1
Method in brief: as §1

SpHof1-2 = target: SpHof1-2
Method in brief: as §1

SpHof1-3 = target: SpHof1-3
Method in brief: as §1

SpHse1 = target: SpHse1
Method in brief: as §1

SpLsb1 = target: SpLsb1
Method in brief: as §1

SpLsb4 = target: SpLsb4
Method in brief: as §1

SpMyo1 = target: SpMyo1
Method in brief: as §1

SpNbp2 = target: SpNbp2
Method in brief: as §1

SpPex13 = target: SpPex13
Method in brief: as §1

SpRvs167 = target: SpRvs167
Method in brief: as §1

SpSla1-D1-D2 = target: SpSla1-D1-D2
Method in brief: as §1

SpSla1-D3 = target: SpSla1-D3
Method in brief: as §1

Measured: SPOT peptide array binding signal intensity

B1: unnamed (peptide)
chain: QDKEGIPPDQQRLIF
20: SpHof1-3
0.75: AgMyo5
0.5: SpHof1-2
10.8: CaMyo5
26: ScBzz1-D2
1: ScRvs167
18: ScBzz1-D1
0.333: AgRvs167
≤ 0: AgAbp1 | AgBbc1 | AgBem1-D1 | AgBzz1-D1 | AgBzz1-D2 | AgCyk3 | AgFus1 | AgHof1 | AgHse1 | AgLsb1 | AgLsb4 | AgNbp2 | AgSho1 | AgSla1-D1-D2 | AgSla1-D3 | CaAbp1-D1 | CaAbp1-D2 | CaBbc1 | CaBem1-D1 | CaBzz1-D1 | CaBzz1-D2 | CaCyk3 | CaFus1 | CaHof1 | CaHse1 | CaLsb1 | CaLsb4 | CaNbp2 | CaRvs167 | CaSho1 | CaSla1-D1-D2 | CaSla1-D3 | ScBbc1 | ScBem1-D1 | ScCyk3 | ScFus1 | ScHof1 | ScHse1 | ScLsb1 | ScLsb2 | ScLsb3 | ScLsb4 | ScMyo3 | ScNbp2 | ScPex13 | ScSho1 | ScSla1-D1-D2 | ScSla1-D3 | SpAbp1-D1 | SpBbc1 | SpBzz1-D1 | SpBzz1-D2 | SpCyk3 | SpHof1 | SpHse1 | SpLsb1 | SpLsb4 | SpMyo1 | SpNbp2 | SpPex13 | SpRvs167 | SpSla1-D1-D2 | SpSla1-D3
7: ScMyo5
8: ScAbp1
3: CaRvs167-3
